Inconclusive results are not listed. The source made the active and inactive calls. The calls were made as follows, unless noted: active = hit-call score of the fitted dose curve at least 0.9, where 1 is the maximum; inconclusive = response in the unintended direction; inactive = score below 0.9.
Experiments:
[1] = target: Androgen receptor (Homo sapiens) (UniProt P10275); assay: ATG_AR_TRANS: Attagene TRANS-FACTORIAL HepG2 Assay for human Androgen Receptor (AR) (AID 2282973); conditions: HepG2 Attagene TRANS-FACTORIAL AR reporter transcription
Summary of the method: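 HepG2 cells transiently transfected with multiplexed GAL4-UAS reporter units and chimeric NR-Gal4 fusion; 24 h compound exposure. Reporter mRNA measured by RT-PCR, 6-FAM labelling, HpaI digestion and capillary electrophoresis; gain-of-signal fitted relative to DMSO baseline.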

[2] = Tanguay_ZF_120hpf_MUSC: Oregon State University Tanguay Lab 120 Hour Post-fertilization zebrafish Assay for Muscle Malformation (AID 2284401; active = hit-call score of the fitted dose curve at least 0.9, where 1 is the maximum; inactive = score below 0.9)
Summary of the method: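 Dechorionated Tropical 5D wild-type zebrafish embryos exposed statically from 6 to 120 hpf at 28C, one per well, in 0.64% DMSO. Muscle malformation scored present/absent by brightfield microscopy at 120 hpf, fitted against DMSO.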

[3] = target: human CYP2C8, CYP2C8 (gene 1558) (UniProt P10632); assay: NVS_ADME_hCYP2C8: NovaScreen (NVS) CYP450-related Enzyme Activity (ADME) Assay for human CYP2C8 (AID 2283104; active = hit-call score of the fitted dose curve at least 0.9, where 1 is the maximum; inactive = score below 0.9)
Summary of the method: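 Recombinant human CYP2C8 with fluorogenic substrate, 0.5 h, fluorescence intensity; signal loss fitted versus acetonitrile. Screened in duplicate at 10 uM, then actives run in concentration-response up to 20 uM.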

[4] = target: human CYP2J2, CYP2J2 (gene 1573) (UniProt P51589); assay: NVS_ADME_hCYP2J2: NovaScreen (NVS) CYP450-related Enzyme Activity (ADME) Assay for human CYP2J2 (AID 2283106)
Summary of the method: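 Cell-free assay of recombinant CYP2J2 with a fluorogenic substrate, read 1 h after dosing; loss of signal versus acetonitrile. Primary screen at 10 uM in duplicate, then concentration-response up to 20 uM for chemicals passing threshold (e.g., 30% inhibition).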

[5] = target: human CYP4F12, CYP4F12 (gene 66002) (UniProt Q9HCS2); assay: NVS_ADME_hCYP4F12: NovaScreen (NVS) CYP450-related Enzyme Activity (ADME) Assay for human CYP4F12 (AID 2283111)
Summary of the method: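 Cell-free fluorescence assay of recombinant human CYP4F12 activity on a specific substrate, read 0.5 h after dosing. Primary screen in duplicate at 10 uM, then concentration series for actives; loss of signal fitted against acetonitrile negative control.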

[6] = target: rat CYP2C12, Cyp2c12 (gene 25011) (UniProt P11510); assay: NVS_ADME_rCYP2C12: NovaScreen (NVS) CYP450-related Enzyme Activity (ADME) Assay for rat CYP2C12 (AID 2283119)
Summary of the method: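 Cell-free recombinant rat CYP2C12 activity read by fluorescence 0.5 h after dosing; loss of signal versus acetonitrile control. Primary screen in duplicate at 10 uM; actives then run in concentration-response format.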

[7] = target: rat CYP2D1, Cyp2d1 (gene 266684) (UniProt P10633); assay: NVS_ADME_rCYP2D1: NovaScreen (NVS) CYP450-related Enzyme Activity (ADME) Assay for rat CYP2D1 (AID 2283122)
Summary of the method: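 Cell-free fluorescence enzyme-activity assay on extracted rat CYP2D1 protein, read 0.75 h after dosing. Primary screen in duplicate at 10 uM; qualifying chemicals then run in concentration-response to 20 uM max, loss-of-signal versus acetonitrile baseline.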

[8] = target: human AMP-activated Protein Kinase, alpha 1 (AMPKa1), PRKAA1 (gene 5562) (UniProt Q13131); assay: NVS_ENZ_hAMPKa1: NovaScreen (NVS) Enzymatic Assay for human AMP-activated Protein Kinase, alpha 1 (AMPKa1) (AID 2283130)
Summary of the method: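 Recombinant human AMPKα1 activity was measured cell-free by fluorescent substrate conversion with electrophoretic mobility-shift separation, 1 h after dosing. Duplicate single-point screening was at 25 uM; actives (≥30% inhibition) were retested in concentration-response up to 50 uM.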

[9] = target: human Fibroblast Growth Factor Receptor 1 (FGFR1), FGFR1 (gene 2260) (UniProt P11362); assay: NVS_ENZ_hFGFR1: NovaScreen (NVS) Enzymatic Assay for human Fibroblast Growth Factor Receptor 1 (FGFR1) (AID 2283159);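 also: hits lower the signal so potencies describe inhibitors of the kinase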
Summary of the method: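 Cell-free recombinant kinase with fluorescent substrate, product separated by electrophoretic mobility shift; read 1 hour after dosing, loss of signal relative to DMSO. Initial screen in duplicate at 25 uM, actives followed in concentration series.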

[10] = test system: rat Monoamine Oxidase, MAO-A, Central (MAOAC), gene 29253; assay: NVS_ENZ_rMAOAC: NovaScreen (NVS) Enzymatic Assay for rat Monoamine Oxidase, MAO-A, Central (MAOAC) (AID 2283243);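 also: potency refers to inhibition seen as signal drop below DMSO baseline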
Summary of the method: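 Steps: rat brain protein extract dosed with test chemical (25 uM, duplicate, primary); incubated 1.5 h; radiolabelled product separated from substrate and counted. Signal loss versus DMSO scored as inhibition.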

[11] = target: Norway rat Vesicular Monoamine Transporter (VMAT2), neurotransmitter transporter, Slc18a2 (gene 25549) (UniProt Q01827); assay: NVS_TR_rVMAT2: NovaScreen (NVS) Transporter Assay for Norway rat Vesicular Monoamine Transporter (VMAT2), neurotransmitter transporter (AID 2283376);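 also: actives lower the bound radioligand signal below the DMSO level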
Summary of the method: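 Radioligand displacement binding on rat forebrain tissue preparation, filter-based scintillation read-out 1 hour after dosing. Primary screen in duplicate at 25 uM, then concentration series for actives; loss of signal versus DMSO.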

Measured: AC50

Chain of Androgen receptor (Homo sapiens) (P10275 whole entry, looked up, the tested form may be a part): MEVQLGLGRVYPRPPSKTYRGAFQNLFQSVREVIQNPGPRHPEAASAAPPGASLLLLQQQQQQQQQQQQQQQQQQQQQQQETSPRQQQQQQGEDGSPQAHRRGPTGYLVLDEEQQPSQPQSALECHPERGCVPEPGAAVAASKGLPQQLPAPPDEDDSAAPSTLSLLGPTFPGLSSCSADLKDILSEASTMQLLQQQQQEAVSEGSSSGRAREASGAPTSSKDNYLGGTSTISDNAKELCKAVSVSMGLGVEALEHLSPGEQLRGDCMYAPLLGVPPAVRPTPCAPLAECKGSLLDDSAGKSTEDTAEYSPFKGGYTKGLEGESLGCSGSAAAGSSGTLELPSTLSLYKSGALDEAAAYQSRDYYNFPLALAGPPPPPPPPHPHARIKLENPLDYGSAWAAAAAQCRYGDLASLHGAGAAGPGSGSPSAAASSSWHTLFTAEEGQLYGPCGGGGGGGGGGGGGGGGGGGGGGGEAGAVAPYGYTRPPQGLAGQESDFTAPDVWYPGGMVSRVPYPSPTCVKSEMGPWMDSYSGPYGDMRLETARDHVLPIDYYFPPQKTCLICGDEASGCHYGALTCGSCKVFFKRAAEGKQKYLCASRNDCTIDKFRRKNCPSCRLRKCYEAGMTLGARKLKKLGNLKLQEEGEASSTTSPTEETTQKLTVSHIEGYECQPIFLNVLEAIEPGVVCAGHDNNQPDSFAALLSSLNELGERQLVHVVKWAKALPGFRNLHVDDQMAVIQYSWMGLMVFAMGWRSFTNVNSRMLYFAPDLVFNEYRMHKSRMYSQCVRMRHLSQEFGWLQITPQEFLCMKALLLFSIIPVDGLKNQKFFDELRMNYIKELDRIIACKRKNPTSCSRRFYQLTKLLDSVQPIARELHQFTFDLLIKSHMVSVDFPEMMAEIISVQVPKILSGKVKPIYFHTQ
Chain of human CYP4F12, CYP4F12 (gene 66002) (Q9HCS2 whole entry, looked up): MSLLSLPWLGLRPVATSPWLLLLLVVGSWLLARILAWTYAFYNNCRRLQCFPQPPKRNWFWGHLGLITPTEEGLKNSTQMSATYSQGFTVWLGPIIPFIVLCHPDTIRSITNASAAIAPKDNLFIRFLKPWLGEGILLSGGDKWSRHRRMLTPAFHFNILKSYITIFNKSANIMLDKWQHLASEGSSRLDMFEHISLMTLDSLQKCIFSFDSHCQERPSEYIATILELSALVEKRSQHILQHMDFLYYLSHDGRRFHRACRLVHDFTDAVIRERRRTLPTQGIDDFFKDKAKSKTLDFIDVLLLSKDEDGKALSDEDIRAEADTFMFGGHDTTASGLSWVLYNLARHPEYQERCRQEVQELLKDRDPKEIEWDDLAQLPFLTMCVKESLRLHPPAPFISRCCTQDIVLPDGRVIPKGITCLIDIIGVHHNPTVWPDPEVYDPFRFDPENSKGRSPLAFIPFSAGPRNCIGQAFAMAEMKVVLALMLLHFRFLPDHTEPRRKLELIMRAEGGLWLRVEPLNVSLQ
Chain of rat CYP2C12, Cyp2c12 (gene 25011) (P11510 whole entry, looked up): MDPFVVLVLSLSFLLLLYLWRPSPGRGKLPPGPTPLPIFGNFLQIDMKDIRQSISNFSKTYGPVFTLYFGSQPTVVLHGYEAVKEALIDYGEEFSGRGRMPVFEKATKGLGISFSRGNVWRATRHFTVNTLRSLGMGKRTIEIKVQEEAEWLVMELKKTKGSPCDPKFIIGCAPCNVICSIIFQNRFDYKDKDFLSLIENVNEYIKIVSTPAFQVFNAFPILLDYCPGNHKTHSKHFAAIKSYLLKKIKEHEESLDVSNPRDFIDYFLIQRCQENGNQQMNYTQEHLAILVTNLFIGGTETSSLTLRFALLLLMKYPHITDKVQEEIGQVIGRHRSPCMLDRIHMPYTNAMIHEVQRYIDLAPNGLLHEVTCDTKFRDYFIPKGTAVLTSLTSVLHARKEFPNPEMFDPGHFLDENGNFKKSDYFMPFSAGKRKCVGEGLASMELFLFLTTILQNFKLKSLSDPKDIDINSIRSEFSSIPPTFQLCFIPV
Chain of human Fibroblast Growth Factor Receptor 1 (FGFR1), FGFR1 (gene 2260) (P11362 whole entry, looked up): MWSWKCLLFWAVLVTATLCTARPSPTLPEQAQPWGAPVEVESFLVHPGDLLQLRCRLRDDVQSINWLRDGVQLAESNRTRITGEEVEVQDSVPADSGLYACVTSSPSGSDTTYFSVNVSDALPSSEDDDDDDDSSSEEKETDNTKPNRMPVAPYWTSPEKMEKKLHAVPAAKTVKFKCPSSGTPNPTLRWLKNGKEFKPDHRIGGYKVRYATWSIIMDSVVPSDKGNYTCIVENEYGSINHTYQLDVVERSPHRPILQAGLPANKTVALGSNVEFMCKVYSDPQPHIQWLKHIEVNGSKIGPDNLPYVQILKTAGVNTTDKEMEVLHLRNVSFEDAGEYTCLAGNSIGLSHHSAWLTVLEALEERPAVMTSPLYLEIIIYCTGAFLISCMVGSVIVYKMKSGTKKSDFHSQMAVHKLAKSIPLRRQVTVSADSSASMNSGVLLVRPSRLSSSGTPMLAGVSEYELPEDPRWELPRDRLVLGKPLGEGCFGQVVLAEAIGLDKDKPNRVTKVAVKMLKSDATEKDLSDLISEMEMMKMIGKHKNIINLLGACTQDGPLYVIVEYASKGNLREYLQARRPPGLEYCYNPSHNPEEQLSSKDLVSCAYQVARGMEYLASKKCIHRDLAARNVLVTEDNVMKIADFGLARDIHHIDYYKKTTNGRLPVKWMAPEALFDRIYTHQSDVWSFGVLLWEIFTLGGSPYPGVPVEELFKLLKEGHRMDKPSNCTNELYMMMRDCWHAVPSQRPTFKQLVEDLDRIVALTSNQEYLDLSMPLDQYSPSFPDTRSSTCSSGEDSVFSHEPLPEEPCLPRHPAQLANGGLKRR
Chain of human AMP-activated Protein Kinase, alpha 1 (AMPKa1), PRKAA1 (gene 5562) (Q13131 whole entry, looked up): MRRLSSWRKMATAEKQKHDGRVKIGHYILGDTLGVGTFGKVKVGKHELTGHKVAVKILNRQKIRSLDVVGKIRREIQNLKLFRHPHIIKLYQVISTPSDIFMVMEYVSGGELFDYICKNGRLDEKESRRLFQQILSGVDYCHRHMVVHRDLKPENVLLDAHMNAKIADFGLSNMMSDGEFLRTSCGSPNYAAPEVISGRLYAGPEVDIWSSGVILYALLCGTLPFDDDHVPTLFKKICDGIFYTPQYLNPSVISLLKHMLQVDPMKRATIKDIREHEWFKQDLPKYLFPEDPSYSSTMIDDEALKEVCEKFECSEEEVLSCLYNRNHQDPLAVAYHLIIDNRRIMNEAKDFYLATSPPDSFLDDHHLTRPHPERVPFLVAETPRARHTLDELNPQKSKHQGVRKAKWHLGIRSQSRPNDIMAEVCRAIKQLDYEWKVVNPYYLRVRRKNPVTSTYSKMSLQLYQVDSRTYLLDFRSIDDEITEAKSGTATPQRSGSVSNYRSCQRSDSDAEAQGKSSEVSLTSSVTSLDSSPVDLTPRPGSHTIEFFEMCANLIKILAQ
Chain of rat CYP2D1, Cyp2d1 (gene 266684) (P10633 whole entry, looked up): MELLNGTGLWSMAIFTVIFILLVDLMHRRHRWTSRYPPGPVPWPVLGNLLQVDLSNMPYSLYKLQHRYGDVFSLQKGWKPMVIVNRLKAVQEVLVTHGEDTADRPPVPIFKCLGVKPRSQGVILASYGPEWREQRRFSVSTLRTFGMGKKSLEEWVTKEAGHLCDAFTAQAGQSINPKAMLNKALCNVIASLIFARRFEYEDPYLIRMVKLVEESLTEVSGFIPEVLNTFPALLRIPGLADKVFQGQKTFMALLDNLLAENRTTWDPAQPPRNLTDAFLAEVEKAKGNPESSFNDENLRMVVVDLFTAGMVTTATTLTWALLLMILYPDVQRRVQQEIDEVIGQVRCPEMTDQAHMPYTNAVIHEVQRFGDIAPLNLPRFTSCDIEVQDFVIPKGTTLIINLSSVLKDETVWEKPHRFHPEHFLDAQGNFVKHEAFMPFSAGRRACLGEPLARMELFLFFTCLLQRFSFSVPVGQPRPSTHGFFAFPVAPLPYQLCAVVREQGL
Chain of human CYP2J2, CYP2J2 (gene 1573) (P51589 whole entry, looked up): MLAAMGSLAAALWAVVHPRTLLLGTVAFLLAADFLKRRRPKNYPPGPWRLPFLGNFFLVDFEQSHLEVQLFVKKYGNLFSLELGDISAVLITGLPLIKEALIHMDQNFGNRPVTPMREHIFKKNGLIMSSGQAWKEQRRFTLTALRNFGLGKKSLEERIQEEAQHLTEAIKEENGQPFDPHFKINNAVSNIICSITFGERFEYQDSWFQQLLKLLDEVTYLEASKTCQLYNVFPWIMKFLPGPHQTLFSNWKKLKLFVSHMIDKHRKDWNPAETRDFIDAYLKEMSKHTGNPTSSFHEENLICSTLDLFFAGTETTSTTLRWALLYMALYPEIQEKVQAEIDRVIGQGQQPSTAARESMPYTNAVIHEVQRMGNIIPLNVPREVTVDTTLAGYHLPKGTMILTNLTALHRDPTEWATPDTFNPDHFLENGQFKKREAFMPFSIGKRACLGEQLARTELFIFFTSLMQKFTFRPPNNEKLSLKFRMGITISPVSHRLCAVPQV
Chain of human CYP2C8, CYP2C8 (gene 1558) (P10632 whole entry, looked up): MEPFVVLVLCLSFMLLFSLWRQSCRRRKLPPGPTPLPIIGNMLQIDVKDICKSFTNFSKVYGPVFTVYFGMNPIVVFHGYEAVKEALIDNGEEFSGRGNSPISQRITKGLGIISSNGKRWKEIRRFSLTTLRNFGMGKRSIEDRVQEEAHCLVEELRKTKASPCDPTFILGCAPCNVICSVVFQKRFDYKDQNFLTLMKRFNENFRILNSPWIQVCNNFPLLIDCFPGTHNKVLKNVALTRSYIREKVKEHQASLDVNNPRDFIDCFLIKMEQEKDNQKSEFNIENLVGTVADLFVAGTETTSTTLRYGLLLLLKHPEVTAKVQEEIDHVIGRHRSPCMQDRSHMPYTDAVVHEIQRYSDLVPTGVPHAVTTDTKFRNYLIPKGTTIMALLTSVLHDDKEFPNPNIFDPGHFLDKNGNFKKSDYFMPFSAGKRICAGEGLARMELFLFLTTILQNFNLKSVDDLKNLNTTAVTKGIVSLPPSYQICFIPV

O=C(O)C(F)(F)C(F)(F)C(F)(F)OC(F)(C(F)(F)F)C(F)(F)F
inactive: [1] | [2]

C=C(C)C(=O)OCCC(F)(F)C(F)(F)C(F)(F)C(F)(F)C(F)(C(F)(F)F)C(F)(F)F
inactive: [1] | [2]

Oc1ccc(C(c2ccc(O)cc2)C(Cl)(Cl)Cl)cc1
inactive: [6] | [10]
active: [3] 1.06 µM | [4] 2.99 µM | [5] 0.615 µM | [7] 2.7 µM | [8] 19.6 µM | [9] 33.1 µM | [11] 7.63 µM

NC(O)(C(F)(F)F)C(F)(F)F
inactive: [1] | [2]
